# Screens as filed in PubChem.
# In the library only some 14% were active in any assay of this set; here they are far more common.
# Pf growth 48h: P. falciparum growth inhibition at 48 hours (one generation) | Potency, µM (series often up to 28.7 µM), inactives show at the top dose activity change, negative = inhibition, most hits filed as inhibitors | 310,000 tested, 5.9% active | P. falciparum luciferase growth in erythrocytes, 48 h; further: potency means the concentration at half of the fitted maximal effect
#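 Luciferase-expressing P. falciparum in infected erythrocytes (2% hematocrit, 0.1% parasitemia final) in RPMI 1640/0.5% Albumax were exposed to compound for 48 hours at 37 C, 5% CO2; growth read as luminescence.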
# HCV inh: HCV inhibition; Huh7.5.1 HCVcc-Cre infection, luciferase reporter, 44 h; Potency, µM (highest dose often 41.8 µM), for inactives: top-dose activity change, negative = inhibition, hits mostly inhibitors; 340,000 tested, 3.4% active; AID 651820; further: potency means the concentration at half of the fitted maximal effect
#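 Cells (1,000/well) were plated 4 h before compound, then infected with HCVcc-Cre virus (~0.5 moi). After 44 h further culture, infection was read as luciferase luminescence following a 15 min substrate incubation at room temperature.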
# HCMV antiviral: human cytomegalovirus inhibition. HFF cells, HCMV-luciferase reporter, 72 h; hits give low values. AID 1259415. 410,000 tested, 4.5% active. activity change, negative = inhibition, % at 57.5 µM; in the data active means activity change below about -60%; inconclusive means no clear call, values can overlap the other calls; inactive means above about -39%
#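 Compounds were evaluated in HFFs infected with an HCMV luciferase reporter virus (MOI 1 PFU/cell). Luciferase in lysates collected 72 h post infection served as the replication measure.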
# MARV entry inh: inhibitors of Marburg virus binding or cell entry | Marburg virus pseudotyped entry inhibition, cell reporter | Potency, µM (highest dose often 37.8 µM), without a hit: top-dose activity change, negative = inhibition, most hits filed as inhibitors | 300,000 tested, 1.8% active; calls by dose curve; tested in HEK293 cells; further: potency means the concentration at half of the fitted maximal effect
# Pf growth 96h: P. falciparum growth inhibition at 96 hour, primary screen for plastid delayed-death inhibitors; P. falciparum luciferase reporter growth, 96 h; 320,000 tested, 6.9% active; Potency, µM (doses to about 28.7 µM), for inactives: top-dose activity change, negative = inhibition, most hits filed as inhibitors; further: potency means the concentration at half of the fitted maximal effect
#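 Plates of compound plus infected erythrocytes (2% hematocrit, 0.05% parasitemia final) incubate 96 hours, 37 C, 5% CO2. Detection reagent added; reduced luminescence from the parasites' luciferase reporter flags inhibition.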
# Lassa entry inh: inhibitors of Lassa virus binding or cell entry. 300,000 tested, 1.2% active. Potency, µM (doses to about 37.9 µM), without a hit: at the highest dose activity change, negative = inhibition, most hits filed as inhibitors. Lassa virus pseudotype entry inhibition, cell reporter. AID 540256; calls by dose curve; tested in HEK293 cells; further: potency means the concentration at half of the fitted maximal effect; nearly all actives have a fitted effect of over 50% in size
# * = called active by the depositor; ? = inconclusive; nt = not tested or not shown; ! = not active in a repeat; [ ] = dose if it differs, or a comment. Unless noted, the call rests on the fitted dose curve; in most records, active means well fitted inhibition curve with a large enough effect; inconclusive means small, poorly fitted or top-dose-only effect, or another doubt; inactive means no such curve, though single readings can be large or run the other way. On the % scale 0 is the no-effect control and ±100 the full control effect.
SMILES,Pf growth 48h,HCV inh,HCMV antiviral,MARV entry inh,Pf growth 96h,Lassa entry inh
CCOC(=O)CN1C(=O)COc2ccc(C(C)(C)C)cc21,48%,14%,30,8%,0.47µM*,-1%
Cc1c(C(=O)Nc2cccc(Cl)c2)c2ccccn2c1CCc1ccncc1,0%,?,-8,?,?,?
O=c1cc2oc3cc(O)c(O)cc3c(-c3ccccc3[N+](=O)[O-])c-2cc1O,?,?,-64*,nt,96%,nt
NS(=O)(=O)c1ccc2c(c1)oc(=O)c1cc(S(N)(=O)=O)ccc12,-6%,20%,-24,-1%[46.1 µM],0%,14%[46.1 µM]
COc1ccc(-c2cc(C(=O)NCc3ccco3)c3ccccc3n2)cc1,?,-13%,-18,nt,3.3µM*,nt
Cc1ccc(C(=O)Oc2csc(=S)n2C(=O)c2ccc(C)cc2)cc1,-1%,11%,-62*,5%,nt,-15%
COc1ccc(-c2nc3c(c4c2C[C@H](c2ccccc2)OC4)CN(C(=O)c2cc(I)ccc2F)CC3)c(C)c1,nt,nt,nt,0%[14.2 µM],nt,nt
CCC(=O)Nc1ccc(N2CCN(C(=O)c3ccccc3C)CC2)cc1,-13%,?,22,2%,nt,7%
Cc1ccc2c(N)c(C(=O)N(c3ccccc3)c3ccccc3)sc2n1,9.3µM*,?,-10,?,?,?
Fc1cccc(-c2cc3nc4c(c(N5CCN(c6cnccn6)CC5)n3n2)CCCC4)c1,nt,nt,nt,-2%,nt,nt
CC(C)(C)OC(=O)N(CCc1ccccc1)Cc1ccc(OCc2cccc(NC(=O)C3CC3)c2)cc1,nt,13µM*,?,nt,nt,nt
COc1cccc(/C=N/NC(=O)N/N=C/c2cccc(OC)c2O)c1O,?,10%,-13,4.5µM*,?,?
O=c1cc(-c2ccccc2F)[nH]c2cc3c(cc12)OCO3,nt,nt,nt,16%,nt,9%
COc1cc2ccccc2cc1C(=O)NC(=S)Nc1nnn(C)n1,4%,-7%,-25,-2%,?,0%
CCCN(CCC)CCc1cccc2c1CC(=O)N2,-14%,nt,nt,-6%,-11%,13%
COc1ccc(CN(C(=O)CNC(=O)c2ccco2)C(C(=O)NCC2CCCO2)c2ccccc2)cc1 (stereo unspecified),-4%,30%,-35,12%[46.1 µM],2.3µM*,nt
Cc1nc2ccc(S(=O)(=O)N(C)CC(=O)Nc3cccc(C(F)(F)F)c3)cc2s1,nt,nt,20,-19%[46.1 µM],nt,6%[46.1 µM]
COc1ccc(-c2[nH]c(-c3ccccc3)nc2SCC(=O)NCc2ccco2)cc1OC,nt,?,20,3%,1µM*,nt
CCOC(=O)C1=C(Cc2ccc(Cl)cc2)C(=O)c2ccccc2C1=O,?,11µM*,nt,?,nt,23µM*
Cc1ccccc1OCC(O)Cn1c2ccccc2c2ccccc21 (stereo unspecified),8.3µM*,7.9µM*,18,?,12µM*,?
CC(NS(=O)(=O)c1cccc(C(=O)NCc2ccncc2)c1)c1ccccc1 (stereo unspecified),-28%,-9%,-100*,nt,-7%,nt
COc1ccccc1/C=c1\sc2nc(-c3ccccc3OC)nn2c1=O,1%,6%,2,?,51%,21%
COc1ccc(OC)c(NC(=O)CSc2c3c(nc4ccccc24)CCCC3)c1,nt,nt,-27,10%[46.1 µM],nt,?
C[C@H](NC(=O)[C@H]1N2C(=O)c3ccccc3C2SC1(C)C)C(=O)NCC1CCCO1 (stereo partly specified),-17%,18%,46,nt,-26%,nt
Cc1c(NC(=O)CSc2nnc(C(C)N(C)C)n2-c2ccccc2)c(=O)n(-c2ccccc2)n1C (stereo unspecified),nt,29%,-21,?,nt,-5%
SMILES,Pf growth 48h,HCV inh,HCMV antiviral,MARV entry inh,Pf growth 96h,Lassa entry inh
CCOc1ccccc1NC(C)C(=O)NC(=O)NC1CCCCC1 (stereo unspecified),?,-4%,-15,nt,13µM*,nt
CCOc1cc(/C=N/NC(=O)C2CCCC2)ccc1OC(C)C,-14%,-6%,28,-18%[46.1 µM],9%,?
O=C(CSc1nnc2ccc(-c3ccncc3)nn12)Nc1ccc(F)cc1,12µM*,16%,-23,0%,?,-15%
Cc1ccc(-n2nc(C)c3c(C(F)(F)F)cc(-c4cccnc4)nc32)cc1C,nt,nt,32,3%[46.1 µM],nt,26%[46.1 µM]
Cc1nc2cc(C(=O)OCC(=O)NC(C)C(C)C)ccc2n1-c1ccccc1 (stereo unspecified),-24%,-1%,-8,?,?,8.2µM*
O=C(Nc1ccnn1C1CCN(C(=O)Cc2cccc(Cl)c2)CC1)C1CC1,-7%,28%,29,22%,13µM*,-14%
Cc1noc(C)c1S(=O)(=O)NC(=O)C1(C)CCN1C(=O)C1(c2ccc(Cl)cc2)CCC1 (stereo unspecified),nt,nt,-21,nt,nt,nt
Cc1cccc(N2CCN(C(=O)C3CCN(S(=O)(=O)c4c(C)noc4C)CC3)CC2)c1C,?,13µM*,-22,-10%[46.1 µM],?,-5%[46.1 µM]
CC(C)CNC(=S)NNC(=O)c1csc2c1CCC(C)C2 (stereo unspecified),nt,?,?,?,6.6µM*,-5%
CCC1(c2ccccc2)C(=O)NCNC1=O,5%,2%[8.37 µM],-4,36%,-9%,32%
CN1C(=O)[C@H]2[C@@H](c3ccc(C(F)(F)F)cc3)N[C@]3(CCCN(Cc4ccc(Cl)cc4)C3=O)[C@H]2C1=O,nt,nt,-8,nt,nt,nt
